Abs 340nm = compound light absorbance at 340 nm, profiling panel, artefact control, biochemical, MLSMR library, data from PS, PMK, MK assays. AID 708, 2007. fold change at 10 µM. compound absorbance at 340 nm, fold over control. 65,000 tested, under 10 active;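 active = at 10 µM dose, initial 340 nm absorbance at least 2 fold that of control wells; inactive = change under 2 fold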;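 note: initial absorbance extrapolated from kinetic A340 decline of NADH oxidation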
Spn PMK inh = S. pneumoniae PMK inhibitors, primary screen, biochemical, mevalonate pathway, pilot trial included; AID 539, 2006; phosphomevalonate kinase (Streptococcus pneumoniae D39); purified PMK, PK/LDH-coupled NADH absorbance 340 nm; 0.49% of 65,000 active; inhibition, % at 10 µM;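 active = top-ranked compounds by inhibition in the single 10 µM screen, taking a fixed number of the strongest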
DPM-DC inhibit = S. pneumoniae DPM-DC inhibitors, primary screen, biochemical, PK/LDH-coupled NADH fluorescence | diphosphomevalonate decarboxylase (Streptococcus pneumoniae D39) | purified DPM-DC | calls only at 10 µM | 0.49% of 65,000 active | AID 556, 2006;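 active = the 320 compounds with the highest percent inhibition in the single-dose primary screen, excluding strongly autofluorescent ones, cut at about 32% in these data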;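 note: kinetic rate of NADH fluorescence loss reporting ADP formed by the decarboxylase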
Autofluor 339 = intrinsic fluorescence of library compounds, ex339/em460 – biochemical, MLSMR library, data from DPM-DC assay, artefact control, profiling panel; compound autofluorescence, ex339/em460 nm, NADH buffer; hits give high values; 1 = no-compound wells, NADH background; fluorescence fold increase at 10 µM; 5.5% of 65,000 active;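 active = at 10 µM, mean starting fluorescence two-fold or more over control wells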;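 note: signal is the first read of a kinetic run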
NADH coupling = inhibitors of PK/LDH coupling enzymes, profiling panel, artefact control, biochemical, MLSMR library. IC50, µM (top dose mostly 10 µM). 0.02% of 65,000 active. coupled PK/LDH NADH assays, four targets. AID 774, 2007;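 active = single-dose screening hits from any of four coupled enzyme assays that gave an IC50 when retested across doses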;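 note: the DPM-DC format reads NADH fluorescence rather than 340 nm absorbance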
MK inhibit = S. pneumoniae MK inhibitors, primary screen, biochemical, PK/LDH-coupled NADH absorbance. mevalonate kinase [Streptococcus pneumoniae D39]. purified MK, PK/LDH-coupled NADH absorbance 340 nm. inhibition, % at 10 µM. 0.48% of 65,000 active. AID 555, 2006;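 active = ranked among the strongest by inhibition in the single 10 µM screen, a fixed top-ranked set picked for dose follow-up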
Numbers stand for hits; - = inactive; . = no result given; + = active, no number. An excerpt weighted towards active compounds, which were near 6.8% of everything screened.

SMILES	Abs 340nm	Spn PMK inh	DPM-DC inhibit	Autofluor 339	NADH coupling	MK inhibit
CCn1c(SCC(=O)Nc2nc3ccc(OC)cc3s2)nc2c1c(=O)n(C)c(=O)n2C	-	-	-	-	-	-
CCC(=O)Nc1c(OC(=O)CC)ccc2c(C)cc(=O)oc12	-	-	.	2.1	-	-
Cc1ccc(-c2cc(-c3nnc(SCC(=O)N(C)CCC#N)n3N)c3ccccc3n2)cc1	-	-	.	4.2	-	-
Cc1ccc(OCc2nc(C#N)c(N3CCN(Cc4ccccc4)CC3)o2)cc1	-	-	-	-	-	-
Cn1cc(C(=O)c2ccc(Cl)cc2)cc1-c1nc2ccccc2n1C	-	-	-	-	-	-
O=C(Nc1ccc(F)cc1)N(CCCN1CCOCC1)Cc1cc2cc3c(cc2[nH]c1=O)OCO3	-	27.0	+	2.71	-	-
Cc1n[nH]c(=S)n(/N=C/c2ccccn2)c1=O	-	43	-	-	-	-
O=C(NCCN1C(=O)CSC1=O)c1ccccc1	-	-	-	-	-	-
Cc1ccc(Cl)cc1N1CCN(Cc2nnnn2C2CCCCC2)CC1	-	25	-	-	-	-
COc1ccc(CCNc2oc(COc3ccc(F)cc3)nc2C#N)cc1	-	-	-	-	-	-
COc1ccccc1NC(=O)N(CCCN1CCOCC1)Cc1cc2cc3c(cc2[nH]c1=O)OCO3	-	-	-	3.49	-	-
Cc1ccc2[nH]c3c(NCCN4CCOCC4)ncnc3c2c1	-	-	-	-	-	-
CCCNC(=O)c1cc(S(=O)(=O)N2CCc3ccccc32)ccc1F	-	-	-	-	-	-
COc1ccc(C2C=C(c3ccc(Cl)cc3)Nc3nc(NC(C)=O)nn32)cc1 (stereo not given)	-	-	.	2.34	-	-
COCCCn1c(SCC(=O)NCc2ccco2)nc2sc3c(c2c1=O)CCC3	-	-	-	-	-	66
CCOC(=O)c1cc2sccc2n1CC(=O)N1CCN(C(=O)c2ccco2)CC1	-	-	-	-	-	-
N#Cc1cc(N)c(Nc2ccccc2)cc1C#N	-	-	-	3.54	-	-
O=c1c2c3nc4ccccc4nc3n(CC3CCCO3)c2ncn1CCc1ccccc1 (stereo not given)	-	-	.	2.9	-	-
CCN(CC)CCCN1C(=O)C(O)=C(C(=O)c2ccco2)C1c1cc(OC)ccc1OC (stereo not given)	-	-	-	-	-	-
CC1C2CC(CC1(C)C)N(C(=O)Nc1ccc3nccnc3c1)C2 (stereo not given)	-	-	.	2.2	-	-
Fc1cccc2sc(Nc3nnc(-c4ccccc4)o3)nc12	-	-	.	4.89	-	-
COc1ccc(CCNc2oc(Cc3ccccc3)nc2C#N)cc1OC	-	-	-	-	-	-
Cc1nc2cc(NC(=O)N3CC4(C)CC3CC(C)(C)C4)ccc2n1C (stereo not given)	-	-	-	-	-	-
CCCCCn1c2nc3ccccc3nc2c2c(=O)n(CC(C)C)cnc21	-	-	-	-	-	-
Cc1ccc(NC(=O)c2cc(NC(=O)c3ccco3)ccc2N2CCCCC2)cc1	-	-	.	2.09	-	-
SMILES	Abs 340nm	Spn PMK inh	DPM-DC inhibit	Autofluor 339	NADH coupling	MK inhibit
COC(=O)C1=C(N)OC2=C(C(=O)CC(C)(C)C2)C1c1cccs1 (stereo not given)	-	-	-	-	-	-
O=C(c1nc2n(n1)C(c1ccc(Cl)cc1)C=C(c1ccccc1)N2)N1CCOCC1 (stereo not given)	-	-	-	-	-	-
CN(C)c1ccc(-n2cc3c(=O)n(C)c(=O)n(C)c3c2)cc1	-	-	-	-	-	-
Cc1cc(=O)oc2cc3c(cc12)OCCN3	-	-	.	2.1	-	-
CN1CCc2c(sc3nc(SCC(=O)N4CCOCC4)nc(N)c23)C1	-	-	.	2.2	-	-
CCOc1ccc(N(CC(=O)Nc2nccs2)S(=O)(=O)c2c(C)noc2C)cc1	-	-	-	-	-	-
O=c1n(CCCN2CCN(c3cccc(Cl)c3)CC2)nc2ccccn12	-	-	.	2.37	-	-
O=C(Nc1ccc2c(c1)C(=O)N(C1CCCCC1)C2=O)C1CCCO1 (stereo not given)	-	-	.	2.5	-	-
Cc1c(C(=O)Nc2ccc(F)cc2)oc2ccc(S(=O)(=O)N3CCCC3)cc12	-	-	-	-	-	-
Cc1ccc(-n2c(SCC(=O)Nc3cc(C)on3)nc3c(c2=O)SC(C)C3)cc1 (stereo not given)	-	-	-	-	-	-
O=c1c2c(nc3cc(-c4ccccc4)[nH]n13)CCC2	-	-	-	3.4	-	-
O=C(CSc1n[nH]c(-c2ccc(S(=O)(=O)N3CCCCC3)cc2)n1)Nc1nccs1	-	-	-	2.61	-	-
CCN1CCN(C(=O)c2cc3c(=O)n4ccccc4nc3n2Cc2ccccc2)CC1	-	-	.	3.9	-	-
COc1ccc(-c2nnc(Nc3nc4c(OC)cccc4s3)o2)c(OC)c1	-	-	+	2.33	-	-
CN(C)c1oc(-c2ccccc2F)nc1C#N	-	-	.	2.4	-	-
CCn1c(=N)c(C(=O)OC)cc2c(=O)n3ccccc3nc21	-	-	.	3.7	-	-
N#Cc1nc(-c2ccco2)oc1NCCc1ccccc1	-	-	-	2.15	-	-
CC1=C(C#N)C(C)C2=C(CC(C)(C)CC2=O)N1 (stereo not given)	-	-	.	2.12	-	-
CC(=O)Nc1nc(SCCCc2ccccc2)n[nH]1	-	-	-	-	-	-
CC1(C)CC(=O)c2c(nc3ccccc3c2N)C1	-	-	-	2.8	-	-
CC(=O)NC1(c2ccccc2)CCN(c2nc(C)cc(C)n2)CC1	-	-	-	-	-	-
O=C(Nc1cccc2ccccc12)OC1C=CS(=O)(=O)C1 (stereo not given)	-	-	-	-	-	-
Cc1csc(C(C#N)C(=O)c2ccc(S(=O)(=O)N3CCCC3)cc2)n1 (stereo not given)	-	25	-	-	-	-
Cc1cc(-n2c(=O)c(C#N)cc3c(=O)n4cccc(C)c4nc32)no1	-	-	.	4.02	-	-
Cc1ccc(-n2nnnc2SCCNS(=O)(=O)c2ccccc2)cc1C	-	-	-	-	-	-
SMILES	Abs 340nm	Spn PMK inh	DPM-DC inhibit	Autofluor 339	NADH coupling	MK inhibit
CN(C)S(=O)(=O)N1CCN(c2ccc(Cl)cc2)CC1	-	-	-	-	-	-
N#Cc1cnn(-c2ccccc2)c1N	-	-	-	-	-	-
C=CCn1c(=O)/c(=C/c2cc(OC)c(OC)c(OC)c2)s/c1=C(/C#N)c1nc2ccccc2n1C	-	-	-	-	-	-
COc1cc(OC)c(OC)cc1CN1CCN(c2ccccc2OC)CC1	-	-	-	-	-	43.0
CC(C)Cc1cc(-c2ccco2)c(C#N)c(N)n1	-	-	.	2.2	-	-
CCOCC(=O)Nc1ccc(-c2cn3cccnc3n2)cc1	-	-	.	5.2	-	-
O=c1[nH]c(-c2cccnc2)nc2ccccc12	-	-	-	-	-	-

Compound activity (PubChem BioAssay)
